# Assay outcomes from PubChem.
# Tgondii IFNg: inhibitors of Toxoplasma gondii growth with IFN-gamma; hit rate 3.8% among 69,000; activity change, negative = inhibition, % (no concentration beside the values); Toxoplasma gondii growth in IFN-gamma-treated host cells; stronger effect = lower value; in the data active means activity change below about -70%, passing the limit was not always enough;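 further: host cells are HeLa cells infected with Toxoplasma gondii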
# Starred values were filed as active, the others as inactive; ! = a repeat was not active. The full list was thinned out, with hits kept by preference.
SMILES,Tgondii IFNg
COc1ccc(-c2cc3c(=O)n(Cc4nc(-c5ccc(OC(C)C)cc5)oc4C)ccn3n2)cc1OC,-92*
Cc1cn([C@@H]2C[C@@H](O)[C@H](CO)O2)c(=O)[nH]c1=O,1
Cn1nccc1C(=O)C1CCN(C(=O)C2CCCN2S(=O)(=O)c2cccs2)CC1 (centres undefined),-1
O=C(O)C1(c2cccc(F)c2)CCOCC1,-12
CCOc1c(Cl)cc(Cl)cc1CNCC1CCCO1 (centres undefined),42
O=C(c1ccc(F)cc1)N1CCc2c([nH]c3ccccc23)C1c1cccnc1 (centres undefined),-47
O=C(COC(=O)CN1C(=O)C(=O)c2ccccc21)Nc1nc2c(s1)CCCC2,-10
O=c1[nH]nc(CN2CCCCC2)n1Cc1ccccc1,-42
Nc1nccc2c1ncn2[C@@H]1C=C(CO)[C@@H](O)[C@H]1O,-78*
CC(C)CNC(=O)C(=O)N1CCCn2nc(C(=O)Nc3ccccc3)cc2C1,-65
COCCN1Cc2ncn(C)c2C(COCc2csc(C)n2)C1 (centres undefined),-19
O=C(Nc1cnn(-c2ncncc2N2CCCCC2)c1)C1CCCCC1,-80*
COc1ccc(-c2cnc(N)cn2)cc1Cl,-88*
COc1ccc(C2(NCc3c(N4CCCC4)nc4ccccn4c3=O)CCCC2)cc1,60
Cc1ccc(Cl)cc1N(CC(=O)Nc1c(F)cccc1F)S(C)(=O)=O,-76*
COc1ccc(-c2nc(CNS(=O)(=O)c3c(C)cc(C)cc3C)c(C)o2)cc1,39
CS(=O)(=O)CS(=O)(=O)NCc1cccs1,42
COc1cc(NC(=O)Nc2ccc(Cl)cc2)c(-n2c(C)ccc2C)cc1OC,166
Cc1ccc(-c2cn[nH]c2C2CCCN(C(=O)c3c[nH]c(=O)cn3)C2)cc1 (centres undefined),-20
CC(C)OC(=O)CSc1nnc(-c2ccc(O)cc2)n1C,6
Cc1cccc(Cl)c1S(=O)(=O)N1CC(c2ccccn2)C1,4
CC(C)C(=O)N1CCC2(CC1)Nc1ccc(Cl)cc1-n1cccc12,45
CCS(=O)(=O)Nc1ccc(C(=O)N2CCC(COC)C2)cc1 (centres undefined),17
O=C1CN(C(=O)CSc2nc(C3CCCCC3)nc3ccccc23)c2ccccc2N1,-98*
Cc1ccc(Cl)cc1NC(=O)C(=O)NCCc1sc(-c2cccc(F)c2)nc1C,7
SMILES,Tgondii IFNg
O=C(NCC(c1cccnc1)c1c[nH]c2ccccc12)Nc1cccc(Br)c1 (centres undefined),191
COCC1CCC2(CCN(S(C)(=O)=O)CC2)N1CC1CC1 (centres undefined),-6
COc1ccc(Cl)cc1-n1nc(C(C)C)nc1CSc1nnc(C)o1,-10
COCCN1C(=O)CCc2cc(NS(=O)(=O)c3ccc(C)c(C)c3)ccc21,22
Cc1cc(=O)oc2c(O)c(O)ccc12,7
Cc1ccc(C2(CNC(=O)c3cnn4cc(CCO)cnc34)CCOCC2)cc1,12
COc1cc2c(N3CCN(C(=O)Nc4ccc(OC(C)C)cc4)CC3)ncnc2cc1OCCCN1CCCCC1,-17
COc1cccc(-c2nc3c(s2)CN(S(=O)(=O)c2cccc(Cl)c2)CC3)c1,-36
COc1cccc(C(=O)N2CCC3(CC2)CCn2c(-c4ccc(C(N)=O)cc4)cnc23)c1,7
CCCC(=O)NCCn1nc(-c2ccccc2F)cc1CN(C)C,-10
CCc1ccc(S(=O)(=O)N2CCC3(CC2)NCCN=C3NCc2ccc(Cl)cc2)cc1,-38
COc1cccc(C(=O)N2CCc3c([nH]c4ccccc34)C2c2cccnc2)c1 (centres undefined),-107*
COc1ccc2c(cc(C(=O)NCc3cc(N(C)C)nc(-c4cccnc4)n3)n2C)c1OC,-25
N#Cc1c(=N)nc2oc3ccc(Cl)cc3c3c(C#N)c(N)[nH]c1c23,-75*
CCNC(=O)CCC/C=C/C[C@@H]1[C@H](C=C[C@H](O)CCc2ccccc2)[C@@H](O)C[C@@H]1O,11
CC(C)COCC(CN(Cc1ccccc1)c1ccccc1)N1CCCC1 (centres undefined),-76*!
COc1ccc(-c2nsc3c(SCc4ccccc4)ncnc23)cc1,12
O=C(Cn1ncc2cccn2c1=O)c1ccc2c(c1)OCCO2,214
CCCCOc1ccc(C(=O)NCCc2csc(-c3ccc(OC)cc3)n2)cc1,-110*
C[C@H](CCC(=O)O)[C@@H]1CC[C@H]2[C@@H]3CC[C@@H]4C[C@H](O)CC[C@]4(C)[C@H]3CC[C@@]21C,22
CCCNC(=O)N(C)C[C@@H]1Oc2cc(C#C[C@H](C)O)ccc2S(=O)(=O)N([C@@H](C)CO)C[C@H]1C,50
COCCN1C(=O)CCc2cc(NC(=O)c3ccc4c(c3)OCO4)ccc21,-39
CC(=O)c1c[nH]c2ccc(C)cc2c1=O,13
CN1C(=O)c2cc(NC(=O)Cc3cccs3)ccc2OC[C@@H]2O[C@H](CC(=O)NCc3ccc(-c4ccccc4)cc3)CC[C@H]21,7
Cc1ccc(NC(=O)Cn2c(=O)cc(C(=O)N3CCOCC3)c3ccccc32)cc1C,7
SMILES,Tgondii IFNg
CC1=CC(C)(C)N=C(Nc2nc(C)c3cc(C)cc(C)c3n2)N1,-99*
COc1ccc(Cc2nn3c(C(=O)c4cccs4)nn(-c4ccccc4)c3nc2=O)cc1,-94*
O=C(Cn1nnc(-c2ccccc2)n1)NCc1cc(Cl)c2c(c1)OCCCO2,3
O=C(NCCc1csc(-c2ccc(F)cc2)n1)c1ccc2c(c1)OCO2,11
CN(C)CCn1ccnc1-c1ccc(C#CC(C)(C)O)cc1,0
Cc1ccc(CCNC(=O)c2cc3cc(S(=O)(=O)N(C)C)ccc3n2Cc2ccncc2)cc1,38
C[C@]12CCC(=O)C=C1CCC1C2C(=O)C[C@@]2(C)C1CC[C@]2(O)C(=O)CO (some centres undefined),12
COc1ccc(-c2nc(C)c(CCNS(=O)(=O)c3ccccc3F)s2)cc1,212
Cc1oc(C2CCN(S(=O)(=O)c3cccc(F)c3)CC2)nc1C(=O)N1CCCC1,13
O=C1CN(C(=O)c2c(F)cccc2Cl)CC(OCc2ccccc2)CN1Cc1cccnc1 (centres undefined),11
CC(C)C[C@H](NC(=O)[C@H](CCc1ccccc1)NC(=O)CN1CCOCC1)C(=O)N[C@@H](Cc1ccccc1)C(=O)N[C@@H](CC(C)C)C(=O)[C@@]1(C)CO1,-63
CN[C@H](C(=O)N[C@H](C(=O)N(C)[C@H](/C=C(\C)C(=O)O)C(C)C)C(C)(C)C)C(C)(C)c1ccccc1,-71*
CCCCNC(=O)c1c(O)c2cccnc2n(-c2cccc(OC)c2)c1=O,138
